The campaign covered roughly 330,000 compounds. About 7,300 (2.2%) were called active. Shown is part of a subset that was picked to be rich in actives. Values without a mark were called inactive.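 Rule for the calls: active = inhibition of at least 40%; inactive = the rest.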

The nature of this assay: growth inhibition of tim10-1 ts yeast – luminescence, uHTS, primary screen (AID 463190).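 Note: mutant grown at 25 °C; 0% = DMSO wells with yeast and 100% = wells holding no yeast.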 Particulars: S. cerevisiae tim10-1 ts strain growth, BacTiter-Glo, 24 h; at 20 µM; hits give high values.
With `CNC(=O)c1csc(-c2ccccc2)n1`, the inhibition is 8.44%.
In the case of `Cc1cc(/C=N/NC(=O)CC2(C)OCCO2)c(C)n1-c1ccc(Cl)c(Cl)c1`, the inhibition is 1.86%.
As for `CCNC(=S)N1CCN(CCN=CC2=C(O)CC(C)(C)CC2=O)CC1`, the inhibition was -11.3%.
For `N#CC1(C#N)C(C(=O)C23CC4CC(CC(C4)C2)C3)C12CCOCC2` (stereo not given) the value was 47.6% (active); for `O=C(Nc1cccc2cccnc12)c1cccc(Cl)c1`, 20.4%.
Regarding `COCCN(CCOC)c1nc(N)c2c(N)nc3c(c2c1C#N)CC(=O)N3Cc1ccc(Cl)cc1`, the inhibition was 28.9%.
For the molecule `COC(=O)c1ccc(/C=C2/C(=O)Oc3ccccc32)cc1`, the inhibition was 39.9%.
For `CCn1cc(C(=O)Nc2cc(C)ccc2C)c(=O)c2ccc(C)nc21` the value was 6.54%.
Under `COC(=O)CNC(=O)c1cc(-c2ccncc2)nc2ccccc12` stands 13.6%.
On to `CCOc1ccc(NS(=O)(=O)c2cc(C)c(C)cc2C)cc1`, for which the inhibition is 1.28%.
Consider `O=C(CSC(=S)N1CCCCC1)c1c(F)cccc1F`, for which the inhibition was 9.67%.
For the molecule `O=C1C=CC(=O)N1c1ccc(N2CCCCC2)cc1`, the inhibition was 93% (active).
Regarding `CC(C)(C)c1cc(CN2CCN(CCC#N)CC2)cc(C(C)(C)C)c1O`, the inhibition is -1.87%.
For `O=C(O/N=C(/c1ccccc1)c1ccncc1)c1ccccc1[N+](=O)[O-]` the value was 41.3% (active).
For `Cc1c(C(=O)NCCN2CCOCC2)sc2nc(-c3ccc(F)cc3)cn12` the value was 4.04%; for `Cc1ccc(C(=O)O/N=C(\N)c2ccccn2)cc1Cl`, 26.8%; for `Cc1ccc(NC(=S)N/N=C2/CCCc3c(C)cc(C)cc32)cc1`, 9.99%.
Under `CC(C)OC(=O)c1sc2nc3c(cc2c1N)C(=O)CCC3` stands -8.03%; under `COc1ccc(-c2cc(=O)oc3cc(OCC(=O)N[C@@H](Cc4c[nH]c5ccccc45)C(=O)O)ccc23)cc1`, 16.2%.
`Cc1nn(-c2ccccc2)c2sc(C(=O)N(Cc3ccco3)C(C)C(=O)NC(C)(C)C)cc12` (stereo not given): the inhibition was 14.2%.
For `COCCn1nnnc1CN1CCC(NC(=O)Nc2cccc(OC)c2)CC1` the value was -0.459%.
Under `O=C(OCC(=O)N1CCN(c2ccccc2)CC1)c1ccc([N+](=O)[O-])s1` stands 11.9%; under `Cc1cccc(NC(=O)c2ccc([N+](=O)[O-])o2)c1`, 58% (active).
Take `O=c1[nH]c2ccccc2s1`: the inhibition was 8.84%.
As to `Cn1sc(=O)c2cc(S(=O)(=O)NC3CC3)ccc21`, the inhibition is 22.8%.
On to `CCOC(=O)C1=C(C)NC(=O)N(C(C)=O)C1c1ccc(Cl)cc1` (stereo not given), for which the inhibition is 26.5%.
For `COc1ccccc1NC(=O)N1CCCC1C(=O)NCc1cccs1` (stereo not given) the value was 16.7%; for `CN(C)c1ccc(/C=C/C(=O)c2ccc(C(C)(C)C)cc2)cc1[N+](=O)[O-]`, 27.1%; for `CCC(C)NCCOCCOc1ccc(Br)cc1C` (stereo not given), -4.38%.
As for `O=C(COC(=O)Cc1ccc([N+](=O)[O-])cc1)NC1CCCCCC1`, the inhibition is 13.1%.
For `COc1ccc(CS(=O)/C(Cl)=C(/Cl)C(=O)Nc2ccc(OC)nc2)cc1` (stereo not given) the value was 41% (active); for `O=C1NC[C@@H](c2ccccc2)OC(=O)[C@H](Cc2ccc(F)cc2)CC/C=C/C[C@H]1CC(=O)N(CCO)Cc1ccccc1`, 3%.
Turning to `COc1ccc(N2CCN(c3ccc([N+](=O)[O-])cc3Cl)CC2)cc1`, the inhibition was -1.93%.
On to `COc1ccc([N+](=O)[O-])cc1NC(=O)CCc1ccccc1`, for which the inhibition is 27.1%.
In the case of `O=C(NCc1ccco1)C1(c2ccc(Cl)cc2)CCCC1`, the inhibition is 29.4%.
For `COc1ccc(NC(=O)c2ccccc2[N+](=O)[O-])cc1OC` the value was 15.9%.
Consider `COc1ccccc1N1CCN(C(=O)c2cc3c(-c4ccc(Cl)cc4)nn(C)c3s2)CC1`, for which the inhibition is 15.4%.
Under `Cc1ccc2c(c1)C1CN(C)CCC1N2S(=O)(=O)c1cccc(F)c1` (stereo not given) stands 3.83%; under `Cc1ccc(C(=O)NC(=S)Nc2ccccc2C)cc1`, 40.5% (active).
In the case of `ON=C1/C(=N\O)CC2(C/C1=N/O)OCCO2`, the inhibition is -13.1%.
As to `Cc1cccc(N(C)C(=O)CN2C(=O)COc3ccc(S(=O)(=O)N4CCCCCC4)cc32)c1`, the inhibition is 25.2%.
For `O=C1COc2ccc(C(=O)COC(=O)c3cccnc3Cl)cc2N1` the value was -6.62%; for `CCSC(C)CC1C/C(=N/O)c2c(C)noc2C1` (stereo not given), -9.02%.
Under `O=C(Nc1ccc(Cl)c(Cl)c1)c1ccccc1NC(=O)C1CC=CCC1C(=O)O` (stereo not given) stands 14.6%; under `C[C@@H](C(=O)N1CCNCC1)n1cc(CCC(=O)O)nn1`, -7.39%; under `O=[N+]([O-])c1ccc(C=Nc2ccc(Cl)cc2Cl)s1`, 77.7% (active).
Under `COc1ccc(Cl)cc1NC(=O)C(C)N1CCc2ccccc21` (stereo not given) stands 10.7%; under `COc1ccc2c(c1)O/C(=C\c1ccccc1O)C2=O`, 18%; under `Cc1ccc(C(=O)C(C)OC(=O)Cc2n[nH]c(=O)c3ccccc23)cc1C` (stereo not given), -2.29%.
In the case of `O=C(O)c1cccc(S(=O)(=O)N2CC=C(c3ccccc3)CC2)c1`, the inhibition is 13.4%.
For `O=C(Nc1ccccc1Cl)/C(Cl)=C(\Cl)S(=O)c1ccccc1` (stereo not given) the value was 78.1% (active); for `COc1ccc(CN2CC[C@H]3C=CC[C@@H](C(=O)N4CCOCC4)[C@H]3C2=O)cc1OC`, 6.76%.
In the case of `Cc1ccc(C(=O)O)cc1S(=O)(=O)NCC1CCCO1` (stereo not given), the inhibition was -1.57%.
Under `C=CCCC(=O)Nc1nc(C)c(-c2csc(Nc3ccc(Cl)cc3)n2)s1` stands 41.2% (active).
For the molecule `O=c1oc(-c2ccccc2NS(=O)(=O)c2ccc(Cl)cc2)nc2ccccc12`, the inhibition was 39.6%.
With `C=CCOC(=O)C1=C(C)N=C2SCCC(=O)N2C1/C=C/c1ccccc1OC` (stereo not given), the inhibition was 5.92%.
For `COc1ccc(NC(=S)N2N=CCC2c2ccccc2)cc1` (stereo not given), the inhibition was 40.3% (active).
Under `C=CCNC(=O)c1ccccc1SCc1c(C)noc1C` stands 18%.
As for `C=CCn1c(SCC(=O)NC)nnc1C12CC3CC(CC(C3)C1)C2`, the inhibition was 11.2%.
For `N/C(=N\OC(=O)CC1CCCCC1)c1ccccc1` the value was 49.3% (active).

In general, inhibition refers to the relative decrease from the control value, in per cent.
